Data published in paper PMC12864922, “TDP-43 directly inhibits mRNA accumulation in neurites through modulation of mRNA stability”.
The full ranking holds about 9,900 sequences; the median of “r (bound/input frequency ratio)” is about 0.7, and the highest 2% start at about 6.5. This excerpt belongs to a sample that is enriched for the highest values.

B1: ENSMUSG00000022095.275|Fam160b2|1:15;62:66;198:203 (ssRNA)
RNA: GGGAGUUCUACAGUCCGACGAUCGCUUCGAUAUCCGCAUGCUACACACACACACACACAGAGAGAGAGAGAGAGAGAGAGAGCUGUGAGUACACAUGGGUGCUGCACACGGACAGGAGCAGAUCUUGGUGGAGUGGGUCUACACUUGAGAUUUGUACUCGUUUGAGAGGCUGGGCAAUACUCAAUGCACUUUGGCAUUUGCAUGGUGUCUUCACAACAGCACAGCAAUAAACAUUGUGAUACACACGACAUGCUGACUCUCCCCAGUCUGCUUUUCUUUUCCCCAAGCUUUUCUGCCCCUGUACUCUUGCGGUCGCACUAGUGUGGAAUUCUCGGGUGUCAAGG
B2: ENSMUSG00000061578.1471|Ksr2|12:16 (ssRNA)
RNA: GGGAGUUCUACAGUCCGACGAUCGCUUCGAUAUCCGCAUGCUAUGGAUGGAUAGCAUACUGAAUAAAUGGAUGGAUGGAUGGAUUGAUUUGUGAAUGAAUGGAUGAAUGGAUGGGUAGGUGGGUGGAUGCAUAGGCAAGUAGAUGAAUGAAUAUGUGGGUAGAAGGGUGAGUGGGUGGAUGAAUGGAUGGAUAGGUUGGUAGGUUAAUGUAUUCGUGGAUGGGUGAAUGGAUGGAUGGAUAGAUAGAUGGGAAGGUGGAUGGACAGAUGGAUGGAUGGAUAGAUAGAUGGACAGGUGGUUGGUCUCUUGCGGUCGCACUAGUGUGGAAUUCUCGGGUGUCAAGG
B3: ENSMUSG00000061578.1474|Ksr2 (ssRNA)
RNA: GGGAGUUCUACAGUCCGACGAUCGCUUCGAUAUCCGCAUGCUAAAUAAAUGGAUGGAUGGAUGGAUUGAUUUGUGAAUGAAUGGAUGAAUGGAUGGGUAGGUGGGUGGAUGCAUAGGCAAGUAGAUGAAUGAAUAUGUGGGUAGAAGGGUGAGUGGGUGGAUGAAUGGAUGGAUAGGUUGGUAGGUUAAUGUAUUCGUGGAUGGGUGAAUGGAUGGAUGGAUAGAUAGAUGGGAAGGUGGAUGGACAGAUGGAUGGAUGGAUAGAUAGAUGGACAGGUGGUUGGUGGAUAAAUGAGUGAAUGACUCUUGCGGUCGCACUAGUGUGGAAUUCUCGGGUGUCAAGG
B4: ENSMUSG00000058297.476|Spock2 (ssRNA)
RNA: GGGAGUUCUACAGUCCGACGAUCGCUUCGAUAUCCGCAUGCUAGCUGUGUUGGAAAGAGUUCAACCAAAUUACGGCAGCACCACAUCUUGCCGAGCCCUGGAGCUGCCCUACUAAGAGCCUCCUUAGCCCUGGGUGCUGGGAAGGAUGGUGUACGUUGGGGAAGUUUGAGGUUGGAGAGAGUAAAUGUGCCUUGAGAGACCACUCAGAGGUCCCAGGAGGAACGGGGGCGGGGCUUAGCCUGGGAGUUCUGGCAGGAGGCAAAGUUGGUGAGAGUCCUGGGACAUCUUACCCCCAGUGUUCCACUCUUGCGGUCGCACUAGUGUGGAAUUCUCGGGUGUCAAGG
B5: ENSMUSG00000090935.506|Synj2bp|218:224 (ssRNA)
RNA: GGGAGUUCUACAGUCCGACGAUCGCUUCGAUAUCCGCAUGCUAAAGCUCCAUAGAAGGCAAGACGCAUUCCACAUCUUGUCUUGACCAGCAGCACUCUGGAGGCCCAGUGUCUGCUACCCUUCUUGUAUCUGAUGGCAUGGGUAACAGCUCUGCCAUGGGCCUGCUUACUUCUAGUAUUCACCUCAGGGCUUGGAAAUUGGUUUUGAAAGGCUUUUAGACAUAGAAAGUAAAACUAAUGGCAAGGAGGAUAAAACACUGUACACACAUGUAUUGUUGAUCUAAAUAAAAAAUAUCAUUGGUAGCUCUUGCGGUCGCACUAGUGUGGAAUUCUCGGGUGUCAAGG
B6: ENSMUSG00000032194.149|Kank2 (ssRNA)
RNA: GGGAGUUCUACAGUCCGACGAUCGCUUCGAUAUCCGCAUGCUAGCAGAGGAGACUACUUCUAGAAAUACUUUCAGACCUACAGACAAAAAAGAAAAAAGGCCAUUCCGGAGUGACUCCCAGCAUCACAGCCCAGAACCUCCUCCUCAAAGGAGAGUAAACAGAGACUGUGAUACUGACCAAGUACAGGCGCUCGCUAUGAAGCCCAUAUGUUCCUGAUUAAGAGCUGGCUGGCCUCAGAGCACUCCCAGAACUAGCUUAAAGUGACAGGCUUUGCUGAAAUCCAAAGGGACAAAAGAGUAGUUCUCUUGCGGUCGCACUAGUGUGGAAUUCUCGGGUGUCAAGG
B7: ENSMUSG00000022095.204|Fam160b2 (ssRNA)
RNA: GGGAGUUCUACAGUCCGACGAUCGCUUCGAUAUCCGCAUGCUAUUGCCAGGAGGUGACAUGAAAGAGGAGGAAACUCCAUGACCUCUACAUCCCCCGCAGUCCUCCCAGCGGGGGAGGACUUCUCUGCUGCUCCGAAGAACAUCAUGCACUCCUGUGUGUGUGUGUGAGUGUGUGUGUGUGUGUGUGUGUGUGUGUGUGUGUAUGUGUGUGUAUAUGUGUGUGUGUGUGUGUAUGUGUGUGUGUGUGUGUGAGUGAGUGUGUGUGUGUGUGUGUGUGUGUGAGUGUGUGUGUAUAUGUGUGUGCUCUUGCGGUCGCACUAGUGUGGAAUUCUCGGGUGUCAAGG
B8: ENSMUSG00000022095.206|Fam160b2 (ssRNA)
RNA: GGGAGUUCUACAGUCCGACGAUCGCUUCGAUAUCCGCAUGCUAGACAUGAAAGAGGAGGAAACUCCAUGACCUCUACAUCCCCCGCAGUCCUCCCAGCGGGGGAGGACUUCUCUGCUGCUCCGAAGAACAUCAUGCACUCCUGUGUGUGUGUGUGAGUGUGUGUGUGUGUGUGUGUGUGUGUGUGUGUGUAUGUGUGUGUAUAUGUGUGUGUGUGUGUGUAUGUGUGUGUGUGUGUGUGAGUGAGUGUGUGUGUGUGUGUGUGUGUGUGAGUGUGUGUGUAUAUGUGUGUGUGUGUGUGAGAGCUCUUGCGGUCGCACUAGUGUGGAAUUCUCGGGUGUCAAGG
B9: ENSMUSG00000022095.205|Fam160b2 (ssRNA)
RNA: GGGAGUUCUACAGUCCGACGAUCGCUUCGAUAUCCGCAUGCUAGGAGGUGACAUGAAAGAGGAGGAAACUCCAUGACCUCUACAUCCCCCGCAGUCCUCCCAGCGGGGGAGGACUUCUCUGCUGCUCCGAAGAACAUCAUGCACUCCUGUGUGUGUGUGUGAGUGUGUGUGUGUGUGUGUGUGUGUGUGUGUGUGUAUGUGUGUGUAUAUGUGUGUGUGUGUGUGUAUGUGUGUGUGUGUGUGUGAGUGAGUGUGUGUGUGUGUGUGUGUGUGUGAGUGUGUGUGUAUAUGUGUGUGUGUGUGCUCUUGCGGUCGCACUAGUGUGGAAUUCUCGGGUGUCAAGG
B10: ENSMUSG00000022095.203|Fam160b2 (ssRNA)
RNA: GGGAGUUCUACAGUCCGACGAUCGCUUCGAUAUCCGCAUGCUACACAGGUUGCCAGGAGGUGACAUGAAAGAGGAGGAAACUCCAUGACCUCUACAUCCCCCGCAGUCCUCCCAGCGGGGGAGGACUUCUCUGCUGCUCCGAAGAACAUCAUGCACUCCUGUGUGUGUGUGUGAGUGUGUGUGUGUGUGUGUGUGUGUGUGUGUGUGUAUGUGUGUGUAUAUGUGUGUGUGUGUGUGUAUGUGUGUGUGUGUGUGUGAGUGAGUGUGUGUGUGUGUGUGUGUGUGUGAGUGUGUGUGUAUAUGCUCUUGCGGUCGCACUAGUGUGGAAUUCUCGGGUGUCAAGG
B11: ENSMUSG00000042529.429|Kcnj12|20:25;182:186 (ssRNA)
RNA: GGGAGUUCUACAGUCCGACGAUCGCUUCGAUAUCCGCAUGCUAAUGUCAGUGGCUUGGGUGCACACACGAGAGAGAGAGAGAGAGAGAGAGAGAGAGAGAGAGAGAGAGAGAGAGAGAGCUGCACAGGAUGAAGCAGCUGCCCUGAGCCCAUCUGGUGCUGUGCACCUGGUCCUUGUCCAGCCGAGGGCCUGGGGGCAGAAGAACACACCAUAGGGAGGCCCUUCAUACGGUGUCUGCCCUAUGUGAGGUCAUAGAAUGUUAAAUCUAUUUUAAACGGUGAAACUGGAGAAUUUUCAUGUUAUCUCUUGCGGUCGCACUAGUGUGGAAUUCUCGGGUGUCAAGG
B12: ENSMUSG00000061578.155|Ksr2 (ssRNA)
RNA: GGGAGUUCUACAGUCCGACGAUCGCUUCGAUAUCCGCAUGCUAUAUGCAUGAUGGGUUACAUGGGUGUGUGUGUGUGUGUAACUGUUUACAAUGGUCUCCCUGCCUCUCACGGGCUGUGUUCCAGGAGAAUGCACAUAGAGAGGUUCUGUGGUCUCUGCUGUCGCCUGGUGCUGAAUCCUGAGUGGUUUCCCCACUGAGGACCCUGUGACCCUGUGACCCUUGGCCCCUCCCUUAUUGUGCACACUCAGCACCCCAUCUUCCAAGCCUUUCUUCAUCCCCCACCUUCUUUUGGGAAGGGGUGGCUCUUGCGGUCGCACUAGUGUGGAAUUCUCGGGUGUCAAGG
B13: ENSMUSG00000090935.767|Synj2bp (ssRNA)
RNA: GGGAGUUCUACAGUCCGACGAUCGCUUCGAUAUCCGCAUGCUAAUUUUAAAAAUCAGUUUACUUUCAUCUUUUCUCUUUAGGCUUUCAAUAAAGACCAGAAGGACUGAUAGACAGCUAGAGAGGAUCGUGUAGGCAUCCAGAUUAGAAUGGAAGAAUCCAUUGAACAAUCUGAGAAAACUAAUCAGGUGUUGUUUUAAUCACAUUAGUUUUAAGUUAGAUACAUGCUCUUUGUAGUAUUUUGGGUUUUAUUGUGCAAAUAAGCAAUUAAAAUAUAUUUAGAAGCCAAGUAUAAUGGUACAUGUCUCUUGCGGUCGCACUAGUGUGGAAUUCUCGGGUGUCAAGG

The binders below were run against TDP-43 (Homo sapiens, UniProt Q13148 1-414) (assay: RNA Bind-n-Seq with designed 260-mer pool; 25 mM Tris-HCl, 150 mM KCl, 3 mM MgCl2, BSA (printed 500 mg/mL), 20 units/mL SUPERase IN; pH not stated; 500 nM RNA pool, 1 h, 4 C; TDP-43 5, 50, 500 nM; high values mean tight binding). Conditions: protein: recombinant; tags: SBP (GST cleaved off with PreScission; pGEX-GST-SBP).
TDP-43, sequence (Q13148 whole entry): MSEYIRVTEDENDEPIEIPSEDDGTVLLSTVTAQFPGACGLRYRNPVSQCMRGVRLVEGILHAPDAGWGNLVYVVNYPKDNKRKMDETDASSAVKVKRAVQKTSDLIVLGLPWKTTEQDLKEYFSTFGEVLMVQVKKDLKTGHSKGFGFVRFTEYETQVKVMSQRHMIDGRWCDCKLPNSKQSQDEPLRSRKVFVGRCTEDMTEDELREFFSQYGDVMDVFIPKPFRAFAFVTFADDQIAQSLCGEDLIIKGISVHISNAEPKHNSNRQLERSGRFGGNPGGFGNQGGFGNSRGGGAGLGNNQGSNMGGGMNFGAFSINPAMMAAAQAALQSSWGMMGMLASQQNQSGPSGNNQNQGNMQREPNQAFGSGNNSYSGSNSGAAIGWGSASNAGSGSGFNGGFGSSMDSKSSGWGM
Outline: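 An in vitro-transcribed pool of 260-nt 3′ UTR oligos (500 nM) was incubated for 1 h at 4 °C with recombinant SBP-tagged TDP-43 at 5, 50 or 500 nM held on streptavidin beads. The buffer contained 25 mM Tris-HCl, 150 mM KCl, 3 mM MgCl2, BSA and SUPERase IN. Biotin-eluted bound RNA was sequenced, and binding, R, is each oligo's normalized read abundance in the bound sample over that in input.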
In the case of B1, the binding signal is reported as 2.5 R (bound/input frequency ratio). For B2, the binding signal was 8.75 R (bound/input frequency ratio). With B3 the binding signal was 3.43 R (bound/input frequency ratio). With B4 the binding signal was 3.44 R (bound/input frequency ratio). B5 was tested, and the binding signal was 0.236 R (bound/input frequency ratio). With B6 the binding signal was 0.573 R (bound/input frequency ratio). In the case of B7, the binding signal is reported as 7.95 R (bound/input frequency ratio). In the case of B8, the binding signal is reported as 3.86 R (bound/input frequency ratio). B9 was tested, and the binding signal was 7.87 R (bound/input frequency ratio). In the case of B10, the binding signal is reported as 8.18 R (bound/input frequency ratio). With B11 the binding signal was 5.54 R (bound/input frequency ratio). For B12, the binding signal was 1.09 R (bound/input frequency ratio). B13 was tested, and the binding signal was 0.0267 R (bound/input frequency ratio).
